# Sampled rows, rich in hits. Any-hit rate of the full collection: about 0.77%.
# NS1 inh: influenza NS1 inhibition. 270,000 compounds, 0.4% hits. Potency, µM (titrated, usually from 46.1 µM), inactives show top-dose activity, positive = more growth. AID 2326; calls by dose curve; further: actives are rising curves; nearly all actives have a fitted effect of over 50% in size
#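 OD600 was taken as the measure of yeast growth restored by compound in an NS1-expressing S. cerevisiae strain. Cells had been washed out of glucose medium and diluted 1:100 into galactose -URA medium, pH 6.0.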
# TbPYK inhibitor: inhibitors of Trypanosoma brucei pyruvate kinase; 410,000 compounds, 0.12% hits; Q57TT1; TbPYK enzyme, Kinase-Glo Plus ATP luminescence, 45 min; Potency, µM (series often up to 76.8 µM), without a hit: at the highest dose activity, negative = inhibition, most hits filed as inhibitors; further: on the % scale 0 is the no-effect control and ±100 the full control effect; nearly all actives have a fitted effect of over 50% in size
#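 Enzyme and substrate buffer are dispensed first and compound is pin-transferred. ADP at 130 uM final then starts the reaction, which runs 45 min at room temperature. Detection reagent is added for 10 min before luminescence is imaged.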
# LmPK inhibitor: inhibitors of Leishmania mexicana pyruvate kinase; Q27686; 290,000 compounds, 0.37% hits; purified LmPK, Kinase-Glo ATP luminescence, 1 h; AID 1721; Potency, µM (titrated, usually from 57.5 µM), for the others: top-dose activity change, negative = inhibition, most hits filed as inhibitors; further: on the % scale 0 is the no-effect control and ±100 the full control effect
# Target sequence (Q27686 whole entry, looked up): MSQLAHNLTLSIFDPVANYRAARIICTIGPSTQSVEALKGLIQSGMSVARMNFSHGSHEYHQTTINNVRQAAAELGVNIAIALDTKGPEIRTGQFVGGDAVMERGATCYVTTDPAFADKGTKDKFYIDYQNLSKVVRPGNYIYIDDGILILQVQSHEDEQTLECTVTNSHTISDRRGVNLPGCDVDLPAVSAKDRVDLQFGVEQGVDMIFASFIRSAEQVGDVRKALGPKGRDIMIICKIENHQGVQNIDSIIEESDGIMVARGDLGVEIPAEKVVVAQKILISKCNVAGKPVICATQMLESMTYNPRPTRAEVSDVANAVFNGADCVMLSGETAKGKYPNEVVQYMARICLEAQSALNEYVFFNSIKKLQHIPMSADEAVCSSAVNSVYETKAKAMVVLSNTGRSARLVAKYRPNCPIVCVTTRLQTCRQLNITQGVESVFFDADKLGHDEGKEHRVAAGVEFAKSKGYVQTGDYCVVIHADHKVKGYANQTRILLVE
#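 0.1 nM LmPK, 0.5 mM PEP, 0.1 mM ADP; 50 mM imidazole pH 7.2, 7 mM MgCl2, 50 mM KCl; 1 h RT. Kinase-Glo luminescence readout, normalized to no-enzyme (full inhibition) and uninhibited wells.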
# RE007 growth inh: less growth of the S. pombe RE007 Vpr strain | S. pombe RE007 Vpr strain, BacTiter-Glo ATP luminescence, 24 h | Potency, µM (doses to about 92.2 µM), inactives show top-dose activity change, negative = less growth, hits mostly inhibitors | 360,000 compounds, 0.21% hits; active means well fitted falling curve with a large enough effect; inconclusive means small, poorly fitted or top-dose-only effect; inactive means no such curve, though single readings can be large or run the other way; further: on the % scale 0 is the no-effect control and ±100 the full control effect; nearly all actives have a fitted effect of over 50% in size
#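 Fission yeast strain RE007, carrying one chromosomally integrated HIV-1 vpr copy, was seeded at OD 0.01 in PMG+AL medium with 23 nL pinned compound. After 24 h at 30 °C and 99% humidity, viability was read by BacTiter-Glo luminescence.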
# Active calls of the source: *; ? = inconclusive; nt = no result shown; [ ] = remark or other dose. Unless noted, the call rests on the fitted dose curve; in most records, active means well fitted curve in the direction sought with a large enough effect; inconclusive means small, poorly fitted or top-dose-only effect, or another doubt; inactive means no such curve, though single readings can be large; an effect the other way counts as inactive or inconclusive. Potency means the concentration at half of the fitted maximal effect.
SMILES,NS1 inh,TbPYK inhibitor,LmPK inhibitor,RE007 growth inh
O=C(Nc1ccc(C(=O)N2CCCC2)cc1)c1ccccc1F,4%,?,14µM*,-26%
CCOc1ccc(N2C(=O)CC(SCCN)C2=O)cc1 (stereo unspecified),-4%,0%,-28%,20µM*
CCOc1ccc(CN2C(=O)c3ccccc3Sc3ccc(C(=O)NC4CCC(C)CC4)cc32)cc1 (stereo unspecified),nt,6%,nt,nt
CC(C)CCC(CC(C)O)c1n[nH]c(=S)n1-c1ccccc1 (stereo unspecified),-4%,4.5µM*,10µM*,28%
Cn1c(Cc2c[nH]c3ccccc23)n[nH]c1=S,-3%,18µM*,-5%,1%
Cc1nonc1C(=O)N/N=C/c1ccncc1,0%,4%,16µM*,-6%
O=C(O)[C@H](C1NCCS1)N1C(=O)c2ccccc2C1=O (stereo partly specified),-4%,nt,nt,nt
COc1ccc(OC)c(NC(=O)c2ccc(-c3nc(CSc4ccccc4)c(C)o3)cc2)c1,nt,0%,nt,nt
O=C(CCc1cn(Cc2ccc(F)cc2)c2ccccc12)NCCc1ccc(Cl)cc1,nt,-6%,nt,nt
S=c1[nH]nc(COc2ccc3c(c2)OCO3)n1-c1ccccc1,-8%,?,?,2%
CSC1=NSC2=NC(=O)/C(=C/c3coc4ccc(O)cc4c3=O)C(=N)N12,10%,-20%,2%,-1%
Cc1cc2nc(-c3ccc[nH]c3=O)[nH]c2cc1C,-5%,?,11µM*,7.1µM*
CCCCc1c(-c2ccccc2)ncn1CCc1ccccc1OC,nt,-3%,nt,-30%
COc1ccc(C(=O)N2CCC3(CCN(Cc4ccccc4OC)CC3)CC2)cc1,nt,-10%,nt,nt
CCOc1cccc(/C=N/N=C/c2cccc(OCC)c2O)c1O,0%,-3%,-8%,-8%
O=C(O)c1ccccc1SSc1ccccc1C(=O)O,0%,-22%,17%,-5%
Cc1cc(=O)[nH]c(S/C=C/c2ccccc2)n1,-38%,-4%,13µM*,?
S=c1[nH]nc(-c2cc(-c3ccco3)[nH]n2)n1-c1cccc2ccccc12,23%,?,7.9µM*,-5%
O=C(CSc1cccc[n+]1[O-])CSc1cccc[n+]1[O-],-48%,-9%,2%,7.9µM*
Cc1onc(-c2ccccc2Cl)c1-c1nc(-c2ccccn2)no1,-264%,-4%,5%,-2%
CCOc1ccc(N2C(=O)CC(Sc3nnnn3-c3ccccc3)C2=O)cc1 (stereo unspecified),nt,-28%,8%,32µM*
CC(CCN)(CCN)[N+](=O)[O-],-4%,nt,nt,nt
Clc1cccc(Cc2c(-c3ccco3)nc3ccc(Cl)cn23)c1,nt,20µM*,nt,?
O=C1C=CC(=O)N1c1ccc(OC(F)F)cc1,-30%,11µM*,3%,2.8µM*
COc1ccc(S(=O)(=O)c2c(SC)nn(CC(=O)Nc3ccc(C)c(Cl)c3)c2N)cc1,nt,4%,nt,nt
SMILES,NS1 inh,TbPYK inhibitor,LmPK inhibitor,RE007 growth inh
Cc1ccc(NNS(=O)(=O)c2ccc(C)cc2)cc1,-4%,?,34%,32µM*
Cc1cc(Cl)ccc1NNC(N)=S,-49%,-6%,3%,16µM*
C=Cc1c(C)/c2[n-]/c1=C\c1[n-]c(c(CC)c1C)/C=c1\[n-]c3c(c1C)C(=O)C(C(=O)[O-])C=3c1[n-]c(c(C)c1CCC(=O)[O-])\C=2.[Cu].[Na+].[Na+] (stereo unspecified),nt,-17%,nt,nt
O=C(Nc1cccc(C(F)(F)F)c1)c1ccc2nc(-c3ccco3)c(-c3ccco3)nc2c1,5.6µM*,?,-3%,-2%
CC(C1CC2CCC1C2)n1c(-c2cccs2)n[nH]c1=S (stereo unspecified),-49%,?,5µM*,4%
CN(CCc1ccccn1)C1CC(=O)N(c2ccc(Cl)cc2)C1=O (stereo unspecified),-142%,1%,-2%,3.2µM*
Cc1ccc(N)c(C)c1,nt,1%,nt,11%
Nc1c(C(=O)N2CCOCC2)sc2nc3c(cc12)CCC3,3%,2%,16µM*,14%
COc1ccc(/C=C2/CCCC(CN(C)C)C2=O)cc1 (stereo unspecified),nt,-11%,nt,17%
NC(N)=N/N=C\c1ccc(O)c(C(=O)O)c1,-1%,nt,nt,nt
Cc1ccccc1-n1c(-c2csc(C)c2C)n[nH]c1=S,15%,?,7.9µM*,14%
N#C/C(=C\c1ccc(N2CCOCC2)o1)c1ccccc1,14%,-28%,2%,?
Cc1[nH]n(-c2ccccc2)c(=O)c1C(C[N+](=O)[O-])c1ccc(Br)cc1 (stereo unspecified),-102%,-11%,4%,10µM*
CCn1c(-c2cccnc2)n[nH]c1=S,11%,?,-5%,5%
CCOc1ccc(C2C(=O)N(C3CCCCCC3)CC(=O)N2Cc2ccccc2)cc1OC (stereo unspecified),nt,-2%,nt,nt
CC(C)(C)c1ccc(-c2n[nH]c(=S)n2C2CCCC2)cc1,4%,?,10µM*,-28%
c1ccc(-c2noc(-c3ccc4c(c3)OCO4)n2)nc1,?,11µM*,3.2µM*,?
O=C(C[C@@H](c1ccccc1)N1CCCCC1)c1ccccc1,-6%,nt,nt,nt
Cc1ccc(C)c(NC(=O)NCc2ccc(Cl)cc2)c1,-1%,nt,nt,nt
COc1ccc(CCNC(=O)CSc2ccc3ccccc3c2)cc1OC,-4%,0%,4%,1%
COc1ccc(NC(=O)N2CC3(CCN(C(=O)c4cnccn4)CC3)C2)cc1,nt,6%,nt,nt
O=C(Nc1ccc(OC(=O)c2ccco2)cc1)c1ccco1,-16%,2%,14µM*,?
CC1CCN(c2ccc(-c3cccc(NS(=O)(=O)c4ccc(F)cc4F)c3)nn2)CC1,nt,0%,nt,nt
Cc1ccccc1/C(N)=N/OC(=O)c1ccc(F)cc1,-62%,-12%,16µM*,-10%
Cn1c(N=Nc2ccc(N3CCOCC3)cc2)[n+](C)c2ccccc21,-1%,?,11µM*,18µM*
SMILES,NS1 inh,TbPYK inhibitor,LmPK inhibitor,RE007 growth inh
Cc1[nH]c(N)nc(=S)c1CCC(=O)O,0%,nt,nt,nt
O=C1c2ccccc2C(=O)N1CCSc1ncn[nH]1,-4%,0%,-3%,-1%
Cc1ccccc1-c1noc(-c2ccc(O)cc2)n1,-64%,-28%,14µM*,?
CNC(=S)N/N=C/c1ccc(-c2ccc(C(=O)O)cc2)o1,-2%,-26%,14µM*,?
Cc1ccsc1/C=N/Nc1nc(=O)[nH]nc1C,nt,?,?,13µM*
COc1cc([N+](=O)[O-])c(OC)cc1SCc1n[nH]c(=S)n1-c1ccc(F)cc1,6%,?,?,-11%
CCOc1ccc(/C=N/n2cc(-c3ccccc3)[nH]c2=S)cc1,-6%,-35%,-7%,15%
Cc1cc(=O)[nH]c(SCc2ccccc2)n1,10%,-3%,-3%,-1%
CCOC(=O)/C=C/C(=O)Nc1cccc([N+](=O)[O-])c1,-51%,?,-4%,8.9µM*
Cc1c(Cl)cccc1NC(=O)Cn1c(=O)nc(-c2ccccc2)c2ccccc21,nt,-5%,nt,nt
Cc1nc2ccc(C(C(F)(F)F)(C(F)(F)F)C(F)(F)F)cc2[nH]1,-86%,3%,2%,28µM*
O=C(N/N=C/c1cccc(O)c1)N/N=C/c1cccc(O)c1,-7%,-15%,1%,-2%

# Source: PubChem (National Center for Advancing Translational Sciences (NCATS))
